The list is not random: actives were taken first. Their share in the collection is about 17%.
TDP1 cell noCPT – qHTS for Inhibitors of human tyrosyl-DNA phosphodiesterase 1 (TDP1): qHTS in cells in absence of CPT; DT40 Tdp1-/- hTDP1 cells, no CPT, ATP luminescence, 48 h; Potency, µM (highest dose often 46.2 µM), without a hit: top-dose activity change, negative = growth inhibition, actives largely listed as inhibitors; 15% of 420,000 active; note: % is set by controls: 0 for no effect and ±100 for the full control effect; nearly all actives have a fitted effect of over 55% in size
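Compound effects on proliferation are scored in DT40 Tdp1-/-;hTDP1 cells in the absence of CPT. ATP levels (CellTiter-Glo luminescence) are recorded after a ≥48 hr, 37 °C incubation.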
ATXN2 expr inh – Primary qHTS for Inhibitors of ATXN expression; 0.72% of 360,000 active; HEK-293 ATXN2-luciferase reporter, luminescence, 24 h; Potency, µM (series often up to 57 µM), for inactives: at the top dose activity change, negative = inhibition, hits mostly inhibitors; note: % is set by controls: 0 for no effect and ±100 for the full control effect; nearly all actives have a fitted effect of over 55% in size
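qHTS (up to 57 uM final) was run with 24 h compound exposure of reporter cells at 37 °C. Each well was multiplexed: SteadyGlo luminescence measured ATXN2-luciferase expression after a fluorogenic Gly-Phe-AFC viability readout (25 uM final).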
DT40 TDP1 CPT – qHTS for Inhibitors of human tyrosyl-DNA phosphodiesterase 1 (TDP1): qHTS in cells in presence of CPT; AID 686979, 2013; 12% of 420,000 active; Potency, µM (highest dose often 46.2 µM), for inactives: at the highest dose activity change, negative = growth inhibition, hits mostly inhibitors; chicken DT40 Tdp1-/-;hTDP1 cells + 20 nM CPT, ATP luminescence, 48 h; note: % is set by controls: 0 for no effect and ±100 for the full control effect; nearly all actives have a fitted effect of over 55% in size
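Cell growth measured by CellTiter-Glo luminescence after a minimum 48 h, 37 C compound exposure with 20 nM CPT in Tdp1-knockout DT40 cells stably expressing hTDP1, seeded 400/well; qHTS titration format.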
TGFb SMAD3 inh – qHTS for Inhibitors of TGF-b; HepG2 CAGA-GFP TGF-b/SMAD3 reporter, GFP fluorescence, 18 h; TGF-beta stimulated, 500 pg/mL final; Potency, µM (series often up to 46.1 µM), inactives show at the top dose activity, negative = inhibition, usual class: inhibitors; 1.2% of 410,000 active; note: % is set by controls: 0 for no effect and ±100 for the full control effect; nearly all actives have a fitted effect of over 65% in size
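Cell-based qHTS in HEPG2 carrying a CAGA-GFP Smad reporter; compounds added before 500 pg/mL final TGF-beta, 18 h incubation at 37 degrees C, GFP fluorescence quantified per cell by imaging cytometry.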
HepG2 tox – qHTS for Inhibitors of TGF-b: Cytotox Counterscreen. AID 588856, 2011. HepG2 CAGA-GFP viability, ATP luminescence, 18 h. 0.76% of 410,000 active. Potency, µM (highest dose often 46.1 µM), for the others: top-dose activity change, negative = cytotoxicity, usual class: cytotoxic
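HepG2 CAGA-GFP cells (1000/well, DMEM with 1% FBS) received compound, then TGF-beta at 500 pg/mL final, and were incubated 18 hours at 37 degrees C. Viability was read by CellTiter-Glo luminescence. Media-only wells were set as complete cell-killing and DMSO as no toxicity.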
ATXN viability – Viability Counterscreen for Primary qHTS for Inhibitors of ATXN expression; AID 651635, 2014; Potency, µM (series often up to 56.7 µM), actives largely listed as cytotoxic; S2 cells (HEK-293 line with an ATXN2-luciferase reporter) viability, CellTiter-Fluor protease fluorescence, 24 h; 0.49% of 400,000 active; note: nearly all actives have a fitted effect of over 40% in size
* marks the source's active call; other numbers are inactive results; i = inactive; ? = inconclusive; nt = not tested or not shown; [ ] = another dose, or the depositor's remark. Calls come from the whole dose curve; as a rule, active = well fitted curve in the direction sought with a large enough effect; inconclusive = small, poorly fitted or top-dose-only effect, or another doubt; inactive = no such curve, though single readings can be large; an effect the other way counts as inactive or inconclusive. Potency is the fitted concentration of half-maximal effect.

SMILES	TDP1 cell noCPT	ATXN2 expr inh	DT40 TDP1 CPT	TGFb SMAD3 inh	HepG2 tox	ATXN viability
Cc1cc(C)c2nc(NC(=O)CN3C(=O)NC4(CCCC4)C3=O)sc2c1	?	2.8%	-18.7%	?	0.4%	i
O=C(Nc1ncc(Cc2ccc(F)cc2)s1)c1ccc2c(c1)CC(c1ccccc1)OC2=O (stereo unspecified)	23.1µM*	3.0%	?	11.2%	-0.9%	i
Cc1ccc(S(=O)(=O)N(CCCO)CC(O)CON=C2c3ccccc3-c3ccccc32)cc1 (stereo unspecified)	16.4µM*	?	?	?	-115.1%	nt
COc1ccccc1CC(Cc1nc2ccccc2[nH]1)c1nc2ccccc2[nH]1 (stereo unspecified)	29.9µM*	-20.7%	?	-29.4%	-6.4%	?
O=C(/C=C/c1ccccc1)c1ccc2c(c1)OCO2	?	nt	18.4µM*	?	-75.1%	i
CC(C)C[C@@H](CN1CCC[C@H]1CN1C(=O)C(=O)NC[C@@H]1Cc1ccc(O)cc1)N1C[C@H](Cc2ccccc2)N(CC2CCCCC2)C(=O)C1=O	?	-6.4%	?	nt	nt	?
CN(C)c1ccc(CNC(=O)c2cc3cc(S(=O)(=O)N4CCCCC4)ccc3n2C)cc1	?	nt	?	?	-0.8%	nt
COc1ccc(/C=C/C(=O)NC(=S)NNC(=O)c2ccco2)cc1OC	23.1µM*	9.4%	?	2.4%	-2.5%	i
COc1cccc(C=NNc2ccc([N+](=O)[O-])cn2)c1OC	-14.9%	?	-3.3%	16.3%	7.1%	?
Cc1ccc(C)c(Cn2nnc3c(=O)[nH]c(C4CCN(C(=O)c5ccco5)CC4)nc32)c1	?	30.5%	20.6µM*	0.6%	-6.9%	i
COC(=O)c1ccc(CSc2nnc(NC(C)C)s2)o1	-4.0%	-1.1%	-3.6%	17.3%	-3.1%	i
Cc1nn(Cc2cccc(C(=O)N3N=C(C(F)F)CC3(O)C(F)F)c2)c(C)c1[N+](=O)[O-] (stereo unspecified)	?	-7.4%	?	-0.3%	-18.5%	i
COc1cccc(C(=O)NCCCNC(=O)c2cccc(OC)c2)c1	-18.3%	6.9%	-16.9%	4.5%	5.9%	i
CCOC(=O)c1[nH]c2ccccc2c1NC(=O)c1ccccc1OC	14.6µM*	-38.5%	23.1µM*	2.3%	-28.6%	?
CCO[C@H]1OC(C(=O)N2CCCCCCC2)=C[C@@H](C2CCCCC2)[C@@H]1CCCO	13µM*	-8.0%	25.9µM*	?	-14.8%	?
Cn1c(O)c(N=NC(=O)c2ccco2)c2ccccc21	14.6µM*	0.0%	-0.3%	1.5%	-0.5%	i
CC(C)Cc1nc2ccccc2[nH]1	-17.0%	-5.3%	19.6%	12.9%	-1.1%	i
COc1ccccc1OCC(=O)Nc1cccc(S(=O)(=O)NC2=NCCCCC2)c1	-27.7%	12.4%	-23.9%	-6.3%	1.7%	i
Cc1cccc(C(=O)Nc2nnc(S(=O)(=O)N3CCCc4ccccc43)s2)c1	16.4µM*	4.5%	?	?	-38.6%	i
Cc1cn2c(=O)cc(COc3cc(C)c(Cl)c(C)c3)nc2s1	7.6%	11.1%	11.4%	0.9%	-1.8%	i
C/C(=N\NC(=O)c1cc(O)cc(O)c1)c1ccc(NC(=O)Cc2ccccc2)cc1	-1.8%	3.1%	-0.6%	-1.7%	-0.2%	i
COc1ccc(-c2nsc(C(=O)N(c3ccc(F)cc3)C(C(=O)NC3CCCC3)c3ccc(OC)cc3)c2N)cc1 (stereo unspecified)	16.4µM*	1.7%	16.4µM*	?	-6.3%	i
O=C(CCC(=O)c1ccc(Oc2ccccc2)cc1)Nc1ccc(C(=O)O)cc1	-2.7%	nt	1.6%	-8.8%	-11.9%	i
COc1ccc(/C=C2\CCC(C3CCCC3)C2=O)cc1OC (stereo unspecified)	-29.6%	41.3%	10.2%	-17.0%	-3.7%	i
COc1ccc(CCNC(=O)c2cnc3ccc(C)cn3c2=O)cc1	-26.2%	-2.2%	?	-2.1%	-4.2%	i
SMILES	TDP1 cell noCPT	ATXN2 expr inh	DT40 TDP1 CPT	TGFb SMAD3 inh	HepG2 tox	ATXN viability
CCc1ccc(Oc2cc(Cl)nc(N)n2)cc1	?	69.0%	?	-5.2%	1.7%	i
CCOC(=O)c1cnc(-n2nc(C)cc2C)nc1NCCc1ccccc1	5.17µM*	-10.7%	6.51µM*	-6.2%	-6.7%	?
C1=C[C@H]2CCCN3CC[C@@H]([C@@H]2[C@]32CO2)[C@H]1CCOCc1ccccc1	?	-14.1%	?	nt	nt	?
CCCC(=O)Nc1cccc(OCc2cc(=O)n3cccc(C)c3n2)c1	-26.5%	nt	-22.9%	2.0%	-25.5%	nt
CCCCCCCCN1C(=O)[C@H](CC(=O)NCc2ccc(C)o2)C[C@@]2(C(=O)OC)CC(C)(C)CC=C12	8.2µM*	nt	11.6µM*	nt	nt	nt
CCOC(=O)c1nnc2c(-c3ccc(F)cc3)c(C)nn2c1N	2.1%	7.3%	6.3%	3.7%	5.5%	i
COc1ccc(-c2nnc(SCC(=O)Nc3cccc(Cl)c3C)nc2-c2ccc(OC)cc2)cc1	10.3µM*	0.9%	?	-13.4%	6.9%	i
COc1ccccc1C(=O)Nc1nc2ccccc2s1	10.3µM*	?	16.4µM*	-21.4%	11.2µM*	i
CC(C)(C)NC(=O)CCN(/N=C/c1ccccc1O)C1=NS(=O)(=O)c2ccccc21	14.6µM*	-17.2%	20.6µM*	5.9%	3.0%	i
CC1CCN(C(=O)CSc2nc(C(C)C)nc3c2c(=O)n(C)c(=O)n3C)CC1	18.4µM*	-22.9%	16.4µM*	0.9%	4.9%	i
COC(=O)c1ccc(C(=O)Nc2ccc3nc(-c4ccncc4)[nH]c3c2)cc1	-12.0%	139.0%	?	0.7%	-4.7%	i
O=C(c1cc(COc2ccc(F)cc2Cl)on1)N1CCC(OCc2cccnc2)CC1	9.2µM*	-7.3%	16.4µM*	?	-12.9%	i
COc1ccccc1CC(=O)N1CCN(c2ccccc2)CC1	2.6%	-9.1%	-6.8%	-4.3%	-3.4%	i
CN(Cc1c(C(=O)N2CCc3ccccc3C2)nc2ccc(Cl)cn12)C(C1CC1)C1CC1	2.9%	nt	5.8%	2.2%	7.8%	i
